Here are results for five molecules from the supplement of paper PMC4022240.

± gives the standard deviation.

One test has as its target T1, HaloTag-ATRX ADD domain (163-292).
T1 chain: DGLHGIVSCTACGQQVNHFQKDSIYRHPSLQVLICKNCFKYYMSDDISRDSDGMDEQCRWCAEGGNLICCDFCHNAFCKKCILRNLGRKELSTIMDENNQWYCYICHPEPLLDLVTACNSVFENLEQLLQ
The experiment in a line: peptide microarray binding signal (635 nm), min-max normalized on array (fraction of array maximum); higher = stronger binding. To be noted: peptide region: Unmod H3 variant; binder concentration: 50 nM. Put shortly:
(§1)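 For each library, binding signal was taken as the triplicate-spot mean intensity and then min-max scaled. Spots of histone 13-mer peptide–cellulose conjugates on nitrocellulose, printed in triplicate with a Cy3 tracer, were probed for 1 h at 4°C with either biotin-labelled HaloTag reader fusions (10 nM to 1 μM) and streptavidin-Alexa Fluor 647 or rabbit histone antibodies (1:10,000 to 1:2,000) and anti-rabbit Alexa 647. Readout at 635 nm came from an Axon GenePix 4000B.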
TARKSTGGKAPRK [Unmod H3 variant T A R K S T G G K A P R K]: the “peptide microarray binding signal” value was found to be 0.00552 ± 0.00053.
Same read-out and setting: the same measure for RKSAPSTGGVKKP [Unmod H3 variant R K S A P S T G G V K K P]: 0.002821 ± 2.4e-05.
As to QDFKTDLRFQSSA [Unmod H3 variant Q D F K T D L R F Q S S A], the “peptide microarray binding signal” value was 0.00483 ± 6.5e-05.

Staying with this test, now noted: peptide region: Unmod H3 variant; binder concentration: 500 nM.
In the case of TARKSTGGKAPRK [Unmod H3 variant T A R K S T G G K A P R K], the “peptide microarray binding signal” value turned out to be 0.0118 ± 0.00044.
On the same count and under the same terms, the same measure for RKSAPSTGGVKKP [Unmod H3 variant R K S A P S T G G V K K P]: 0.0103 ± 0.00037; for QDFKTDLRFQSSA [Unmod H3 variant Q D F K T D L R F Q S S A]: 0.011 ± 0.00018.

A further test addresses HaloTag-ING2 PHD (mouse Ing2 200-280). The description is as above. As to conditions: peptide region: Unmod H3 variant; binder concentration: 10 nM. The essentials: as §1
Take TARKSTGGKAPRK [Unmod H3 variant T A R K S T G G K A P R K]: the “peptide microarray binding signal” value was 0.00633 ± 0.00044.
Turning to RKSAPSTGGVKKP [Unmod H3 variant R K S A P S T G G V K K P], the “peptide microarray binding signal” value was 0.00674 ± 8.2e-05.
Still for that read-out and setting: the same measure for QDFKTDLRFQSSA [Unmod H3 variant Q D F K T D L R F Q S S A]: 0.00973 ± 0.00021.

The same test, now with this note: peptide region: Unmod H3 variant; binder concentration: 100 nM.
As to TARKSTGGKAPRK [Unmod H3 variant T A R K S T G G K A P R K], the “peptide microarray binding signal” value came out at 0.019 ± 0.0047.
On the same count and under the same terms, under RKSAPSTGGVKKP [Unmod H3 variant R K S A P S T G G V K K P] stands 0.0212 ± 0.0031.
The same measure, in the same setting: the same measure for QDFKTDLRFQSSA [Unmod H3 variant Q D F K T D L R F Q S S A]: 0.0168 ± 0.0012.

Another test has as its target anti-H3K4me3 antibody ab8580. The test is described as above. As to conditions: peptide region: Unmod H3 variant; binder concentration: 1:2,000 dilution. The essentials:
as §1
Consider TARKSTGGKAPRK [Unmod H3 variant T A R K S T G G K A P R K], for which the “peptide microarray binding signal” value was found to be 0.001 ± 4.5e-05.
On the same count and under the same terms, under RKSAPSTGGVKKP [Unmod H3 variant R K S A P S T G G V K K P] stands 0.000963 ± 5e-05.
With QDFKTDLRFQSSA [Unmod H3 variant Q D F K T D L R F Q S S A], the “peptide microarray binding signal” value worked out at 0.00276 ± 8.1e-05.

Staying with this test, now noted: peptide region: Unmod H3 variant; binder concentration: 1:10,000 dilution.
As for TARKSTGGKAPRK [Unmod H3 variant T A R K S T G G K A P R K], the “peptide microarray binding signal” value amounted to 0.00114 ± 1.2e-05.
RKSAPSTGGVKKP [Unmod H3 variant R K S A P S T G G V K K P]: the “peptide microarray binding signal” value worked out at 0.000799 ± 8.3e-06.
On the same count and under the same terms, under QDFKTDLRFQSSA [Unmod H3 variant Q D F K T D L R F Q S S A] stands 0.00542 ± 0.0011.

In another test the target is anti-H3K9me3 antibody ab8898. The test is described as above. To be noted: peptide region: Unmod H3 variant; binder concentration: 1:2,000 dilution. The essentials: as §1
With TARKSTGGKAPRK [Unmod H3 variant T A R K S T G G K A P R K], the “peptide microarray binding signal” value is 0.000664 ± 1.2e-05.
Consider RKSAPSTGGVKKP [Unmod H3 variant R K S A P S T G G V K K P], for which the “peptide microarray binding signal” value turned out to be 0.000468 ± 9e-06.
For QDFKTDLRFQSSA [Unmod H3 variant Q D F K T D L R F Q S S A], the “peptide microarray binding signal” value was determined as 0.00157 ± 6.5e-05.

The test is the same for the next values; noted with them: peptide region: Unmod H3 variant; binder concentration: 1:10,000 dilution.
Consider TARKSTGGKAPRK [Unmod H3 variant T A R K S T G G K A P R K], for which the “peptide microarray binding signal” value was 0.000923 ± 9.6e-06.
Still for that read-out and setting: under RKSAPSTGGVKKP [Unmod H3 variant R K S A P S T G G V K K P] stands 0.000634; under QDFKTDLRFQSSA [Unmod H3 variant Q D F K T D L R F Q S S A], 0.00202 ± 3.2e-05.

For a further test, the target named is T1, HaloTag-ATRX ADD domain (163-292). Described as above. To be noted: peptide region: Unmod H2B variant; binder concentration: 50 nM. The essentials:
as §1
Turning to PGELAKHAVSEGT [Unmod H2B variant P G E L A K H A V S E G T], the “peptide microarray binding signal” value stood at 0.01009 ± 9.9e-05.
Still for that read-out and setting: the same measure for KHAVSEGTKAVTK [Unmod H2B variant K H A V S E G T K A V T K]: 0.00533 ± 0.00061.

Staying with this test, now noted: peptide region: Unmod H2B variant; binder concentration: 500 nM.
With PGELAKHAVSEGT [Unmod H2B variant P G E L A K H A V S E G T], the “peptide microarray binding signal” value amounted to 0.0228 ± 0.001.
In the case of KHAVSEGTKAVTK [Unmod H2B variant K H A V S E G T K A V T K], the “peptide microarray binding signal” value is 0.00738 ± 0.00021.

In the next test the target is HaloTag-ING2 PHD (mouse Ing2 200-280). The description is as above. To be noted: peptide region: Unmod H2B variant; binder concentration: 10 nM. Put shortly: as §1
As to PGELAKHAVSEGT [Unmod H2B variant P G E L A K H A V S E G T], the “peptide microarray binding signal” value was determined as 0.0117 ± 0.00035.
Regarding KHAVSEGTKAVTK [Unmod H2B variant K H A V S E G T K A V T K], the “peptide microarray binding signal” value worked out at 0.00406 ± 5.6e-05.

Still in this test, the particulars now being: peptide region: Unmod H2B variant; binder concentration: 100 nM.
With PGELAKHAVSEGT [Unmod H2B variant P G E L A K H A V S E G T], the “peptide microarray binding signal” value was found to be 0.0287 ± 0.0019.
The same measure, in the same setting: the same measure for KHAVSEGTKAVTK [Unmod H2B variant K H A V S E G T K A V T K]: 0.0122 ± 0.00094.

A further test has as its target anti-H3K4me3 antibody ab8580. Described as above. To be noted: peptide region: Unmod H2B variant; binder concentration: 1:2,000 dilution. The essentials: as §1
For PGELAKHAVSEGT [Unmod H2B variant P G E L A K H A V S E G T], the “peptide microarray binding signal” value turned out to be 0.0133 ± 0.0011.
Still for that read-out and setting: under KHAVSEGTKAVTK [Unmod H2B variant K H A V S E G T K A V T K] stands 0.000906 ± 6.3e-05.

The test is the same for the next values; noted with them: peptide region: Unmod H2B variant; binder concentration: 1:10,000 dilution.
Consider PGELAKHAVSEGT [Unmod H2B variant P G E L A K H A V S E G T], for which the “peptide microarray binding signal” value was found to be 0.0163 ± 0.00093.
On the same count and under the same terms, the same measure for KHAVSEGTKAVTK [Unmod H2B variant K H A V S E G T K A V T K]: 0.0012 ± 3.2e-05.

For a further test, the target named is anti-H3K9me3 antibody ab8898. The test is described as above. To be noted: peptide region: Unmod H2B variant; binder concentration: 1:2,000 dilution. The essentials: as §1
As for PGELAKHAVSEGT [Unmod H2B variant P G E L A K H A V S E G T], the “peptide microarray binding signal” value was 0.00447 ± 0.00018.
Still for that read-out and setting: under KHAVSEGTKAVTK [Unmod H2B variant K H A V S E G T K A V T K] stands 0.000378 ± 7.5e-06.

The test is the same for the next values; noted with them: peptide region: Unmod H2B variant; binder concentration: 1:10,000 dilution.
With PGELAKHAVSEGT [Unmod H2B variant P G E L A K H A V S E G T], the “peptide microarray binding signal” value came out at 0.00484 ± 7.1e-05.
Still for that read-out and setting: under KHAVSEGTKAVTK [Unmod H2B variant K H A V S E G T K A V T K] stands 0.000865 ± 9e-06.
